Test [1] in a line: rapamycin-like changes in RPL19A-GFP expression – cell-based, S. cerevisiae, multiplex flow cytometry, primary screen (AID 1862; in the data active means percent of DMSO control GFP below about 86%;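 further: lower values mimic rapamycin by blocking the RPL19A rise seen in DMSO cells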). The settings on record: S. cerevisiae RPL19A-GFP strain, flow cytometry fluorescence, 3 h; at 10 µM; stronger effect = lower value.
The nature of test [2]: TOR pathway GLN3 branch reporter MEP2-GFP changes – S. cerevisiae, multiplex flow cytometry, primary screen (AID 1867;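 active means GFP response, as percent of the DMSO control, above the screen-wide mean plus 3 SD, about 139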;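 further: median GFP channel fluorescence of barcode-gated MEP2-GFP cells measured by flow cytometry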). The settings on record: S. cerevisiae MEP2-GFP strain, 3 h, at 10 µM, stronger effect = higher value, 100% means same as DMSO wells. (A flow cytometer gives signals particle by particle.)
Test [3] can be described thus: TOR pathway RTG branch CIT2 reporter changes – S. cerevisiae, GFP fusion, multiplex flow cytometry, primary screen (AID 1870;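 active means percent response above a set limit, the screen-wide mean plus 3 SD, cut at about 130% in these data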;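 further: barcoded CIT2-GFP strain pooled with four other GFP strains with rapamycin as positive control; median GFP fluorescence per well over plate mean of DMSO wells so 100% = DMSO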). The following applies: S. cerevisiae CIT2-GFP expression, 3 h, at 10 µM, stronger effect = higher value.
A short description of test [4]: TOR pathway LAP4-GFP level changes – S. cerevisiae, multiplex flow cytometry, primary screen (AID 1873;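 active means GFP signal, as percent of the solvent control, above the screen mean plus 3 SD, about 149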). The settings on record: S. cerevisiae LAP4-GFP expression, 3 h, at 10 µM, stronger effect = higher value.
The nature of test [5]: yeast AGP1-GFP level changes, GLN3 branch – cell-based, multiplex flow cytometry, S. cerevisiae, primary screen (AID 1887;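 active means GFP signal above the screen-wide mean plus 3 SD, that is over about 124.5% of the solvent control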;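 further: AGP1-GFP fusion strain of S. cerevisiae within a five-strain barcoded multiplex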). The settings on record: 3 h, at 10 µM, stronger effect = higher value.
Test [6] can be described thus: reduced mouse 2C T cell binding to pMHC/ICAM-1 vesicles – MLPCN validation set, flow cytometry, LFA-1/ICAM-1 modulator project, pilot screen (AID 2523;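 active means response below a set limit, under 55% cells CD8-positive and vesicle-bound, and CD8 cells' 90th-percentile brightness under 279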;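 on vesicle binding response: mean PE anti-B7-1 fluorescence of CD8+ cells relative to row control; 100% = QL9-loaded vesicles with DMSO vehicle in the same plate row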). The settings on record: 2C mouse CD8+ T cells, at 7 µM, stronger effect = lower value; double positive events: measured here: CD8+/vesicle+ event percentage.
The target of test [7] is Integrin beta-1 (Homo sapiens) + Integrin alpha-4 (Homo sapiens) (UniProt P13612+P05556). The test can be described thus: alpha4beta1 integrin LIBS antibody binding reduction – U937 cells, HUTS-21 mAb, flow cytometry, validation set, VLA-4 allosteric modulator project, pilot screen (AID 2674).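 Further: antibody binding induced by the VLA-4 ligand LDV present at three times its Kd; 0% = LDV ligand with antibody and no compound and 100% = antibody without LDV.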 The settings on record: HUTS-21 LIBS mAb binding, at 6.7 µM, stronger effect = higher value, binding induced by LDV ligand.

Test [8] can be described thus: calorie-restriction mimetic ROS inhibitors, yeast – validation compound set, pilot screen (AID 2706;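 active means superoxide response below 65% of plate, a cut near 3 SD across the whole screen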;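 further: yeast exposed to compound for one week at 30 degrees C before staining; 100% = mean of all compound wells on the same plate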). The following applies: S. cerevisiae aging, superoxide DHE fluorescence; at 10 µM; stronger effect = lower value.
Test [9] has as its target Beta-adrenergic receptor kinase 1 (Homo sapiens) (UniProt P25098). The test can be described thus: GRK2 binders displacing RNA aptamer, biochemical, validation, human GRK2, bead flow cytometry (AID 488806;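 active means aptamer binding inhibition above 30%, about 3 SD of noise from non-fluorescent compounds; inactive means inhibition at or below 30%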). The following applies: bead-bound GRK2, FAM-aptamer displacement, at 10 µM, stronger effect = higher value.
Test [10] concerns the target Beta-2 adrenergic receptor (Homo sapiens) (UniProt P07550). The test can be described thus: agonist-induced loss of surface beta2AR – cell-based, FAP fluorogen, flow cytometry, validation set, pilot screen (AID 504459;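 active means percent response above 42, roughly 3 SD of non-fluorescent test compounds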;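 further: agonist-driven loss of surface beta2AR via internalization measured by FAP dye flow cytometry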). The following applies: Am2.2-beta2AR cells, at 10 µM, stronger effect = higher value.
In test [11] the target is AP-2 complex subunit beta (Homo sapiens) (UniProt P63010). The test can be described thus: beta-arrestin/AP2 interaction blockers – biochemical, validation set, GST-AP2 beads, flow cytometry, pilot screen (AID 504541;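 active means inhibition above 54%, about 3 SD of non-fluorescent compounds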;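 further: AP2 carries R879A mutation and is captured from E. coli lysate; bead-bound FITC arrestin peptide fluorescence measuring arrestin peptide binding to AP2; 0% = DMSO wells and 100% = excess unlabeled arrestin peptide control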). The settings on record: FITC arrestin peptide, at 10 µM, stronger effect = higher value, AP2 beta2 appendage fragment, R879A mutant.
Test [12] is described as follows: cytosolic pH regulators acting via V-ATPase – S. cerevisiae, pHLuorin, HTS validation (AID 504600; in the data active means response above about 15%;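 further: plate controls were DMSO for no effect and reference compound for full effect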). The following applies: V-ATPase proton transport, at 10 µM, stronger effect = higher value.
Test [13] has as its system anti-desmoglein-3 scFv antibody binding to human DSG3. The test can be described thus: blockers of pathogenic pemphigus antibody–desmoglein-3 binding – biochemical, validation compound set, bead-based, flow cytometry, pilot screen (AID 588368;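 active means binding below the plate cutoff, the plate median minus 3 SD, with a reading above zero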;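 further: signal is the median channel fluorescence of bead-bound GFP antibody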). The settings on record: Protein G beads, DSG3-Fc, scFv-GFP binding, at 10 µM, stronger effect = lower value.
A short description of test [14]: Nile Red efflux blockade in pump-expressing yeast – validation compound set, multiplex, phenotypic, pilot screen (AID 588506;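 active means efflux inhibition above 0.42, the validation set average plus 4 SD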;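 further: Nile Red retained in cells so higher fluorescence means more efflux inhibition; 0 = negative control wells and 1 = enniatin B 25 µM full block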). The following applies: S. cerevisiae pump-expressing triplex, Nile Red efflux flow cytometry; at 10 µM; stronger effect = higher value; the pumps come from Candida albicans.
Test [15] deals with ATP-binding cassette sub-family B member 6 (Homo sapiens) (UniProt Q9NP58). The test can be described thus: blockers of ABCB6-driven porphyrin uptake – K562-ABCB6 cells, flow cytometry, validation set, pilot screen (AID 588550;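 active means inhibition above the screen-wide mean plus 3 SD, about 51%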;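 further: 0% = DMSO wells and 100% = benzethonium chloride 70 µM positive control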). The following applies: K562-ABCB6 porphyrin accumulation, 1 h, at 10 µM, stronger effect = higher value.
A short description of test [16]: AML differentiation inducers, ER-HoxA9 marrow cells – cell-based, GFP/MAC1 double positive, flow cytometry, validation set, primary screen (AID 588685;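 active means differentiation response of at least 50%, scaled between solvent and reference control, from cells with both markers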;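 further: compound exposure lasts four days before antibody staining and flow analysis; 0% = DMSO wells and 100% = 5 µM fulvestrant positive control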). The settings on record: stronger effect = higher value, normalized: vehicle 0, fulvestrant 100.

Several values for one entry are separate records, joined by “and”; a condition that tells them apart may be missing. Equal entries are not always repeated. Results filed as inconclusive are left out. Activity calls are given as the source filed them.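 How the source made its calls, unless noted: active means inhibition above 50%, about 3 SD of the validation set; inactive means the rest.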

Chain of Beta-2 adrenergic receptor (Homo sapiens) (P07550 whole entry, looked up): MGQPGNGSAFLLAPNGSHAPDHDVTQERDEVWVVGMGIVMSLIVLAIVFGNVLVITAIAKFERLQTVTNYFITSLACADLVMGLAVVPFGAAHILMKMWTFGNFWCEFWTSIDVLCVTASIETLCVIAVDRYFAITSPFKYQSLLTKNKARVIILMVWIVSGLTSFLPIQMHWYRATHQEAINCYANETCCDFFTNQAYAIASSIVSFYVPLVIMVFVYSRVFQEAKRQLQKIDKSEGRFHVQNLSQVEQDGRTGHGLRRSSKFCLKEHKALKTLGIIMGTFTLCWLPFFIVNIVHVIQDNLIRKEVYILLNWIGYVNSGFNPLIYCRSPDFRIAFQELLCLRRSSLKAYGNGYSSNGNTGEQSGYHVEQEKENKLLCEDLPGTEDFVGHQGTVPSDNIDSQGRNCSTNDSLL
Chain of ATP-binding cassette sub-family B member 6 (Homo sapiens) (Q9NP58 whole entry, looked up): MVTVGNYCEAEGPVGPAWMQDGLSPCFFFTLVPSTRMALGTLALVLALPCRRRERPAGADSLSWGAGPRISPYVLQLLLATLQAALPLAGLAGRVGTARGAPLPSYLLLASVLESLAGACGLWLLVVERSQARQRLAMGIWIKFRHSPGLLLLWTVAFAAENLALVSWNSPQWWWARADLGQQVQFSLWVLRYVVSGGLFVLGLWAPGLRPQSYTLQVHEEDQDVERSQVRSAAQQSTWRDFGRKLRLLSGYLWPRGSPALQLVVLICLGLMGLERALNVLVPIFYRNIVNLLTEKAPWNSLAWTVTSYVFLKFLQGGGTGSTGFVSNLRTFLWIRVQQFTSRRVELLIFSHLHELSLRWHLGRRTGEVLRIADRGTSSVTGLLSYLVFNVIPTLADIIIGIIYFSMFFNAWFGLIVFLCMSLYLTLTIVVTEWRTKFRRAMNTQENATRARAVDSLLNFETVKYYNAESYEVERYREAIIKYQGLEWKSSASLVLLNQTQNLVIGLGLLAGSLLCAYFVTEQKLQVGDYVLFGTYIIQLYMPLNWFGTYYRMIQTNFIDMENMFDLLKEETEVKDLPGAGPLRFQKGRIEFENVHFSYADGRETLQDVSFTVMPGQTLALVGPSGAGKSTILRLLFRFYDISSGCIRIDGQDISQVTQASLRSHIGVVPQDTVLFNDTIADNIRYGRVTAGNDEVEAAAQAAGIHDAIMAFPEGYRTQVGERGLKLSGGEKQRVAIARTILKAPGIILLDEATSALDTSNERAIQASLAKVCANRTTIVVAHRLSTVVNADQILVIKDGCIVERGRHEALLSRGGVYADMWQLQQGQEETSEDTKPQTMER
Chain of AP-2 complex subunit beta (Homo sapiens) (P63010 whole entry, looked up, the tested form may be a part, one chain of several): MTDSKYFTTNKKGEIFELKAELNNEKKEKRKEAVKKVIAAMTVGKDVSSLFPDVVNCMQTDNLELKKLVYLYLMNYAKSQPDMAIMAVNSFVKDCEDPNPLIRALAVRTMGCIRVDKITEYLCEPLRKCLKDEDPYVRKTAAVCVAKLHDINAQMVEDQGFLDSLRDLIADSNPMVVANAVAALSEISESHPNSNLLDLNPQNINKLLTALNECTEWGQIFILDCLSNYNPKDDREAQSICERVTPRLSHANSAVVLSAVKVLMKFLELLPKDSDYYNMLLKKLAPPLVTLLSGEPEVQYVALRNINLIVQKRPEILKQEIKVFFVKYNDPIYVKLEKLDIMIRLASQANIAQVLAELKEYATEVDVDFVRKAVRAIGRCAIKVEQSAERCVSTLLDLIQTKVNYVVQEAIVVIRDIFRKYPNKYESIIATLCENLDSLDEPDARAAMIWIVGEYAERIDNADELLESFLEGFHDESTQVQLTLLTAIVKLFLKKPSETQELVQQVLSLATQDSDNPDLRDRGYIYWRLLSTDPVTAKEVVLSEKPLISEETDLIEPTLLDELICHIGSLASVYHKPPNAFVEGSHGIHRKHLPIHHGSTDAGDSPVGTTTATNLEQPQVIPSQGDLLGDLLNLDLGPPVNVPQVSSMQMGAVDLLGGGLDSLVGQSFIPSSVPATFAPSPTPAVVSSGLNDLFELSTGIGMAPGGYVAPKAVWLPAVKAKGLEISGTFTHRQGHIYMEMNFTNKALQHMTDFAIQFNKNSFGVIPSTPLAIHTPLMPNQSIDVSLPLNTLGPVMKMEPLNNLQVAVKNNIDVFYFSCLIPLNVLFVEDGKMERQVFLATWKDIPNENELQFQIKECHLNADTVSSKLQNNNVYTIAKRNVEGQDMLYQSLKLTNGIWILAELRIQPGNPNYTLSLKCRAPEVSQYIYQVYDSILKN
Chain of Beta-adrenergic receptor kinase 1 (Homo sapiens) (P25098 whole entry, looked up): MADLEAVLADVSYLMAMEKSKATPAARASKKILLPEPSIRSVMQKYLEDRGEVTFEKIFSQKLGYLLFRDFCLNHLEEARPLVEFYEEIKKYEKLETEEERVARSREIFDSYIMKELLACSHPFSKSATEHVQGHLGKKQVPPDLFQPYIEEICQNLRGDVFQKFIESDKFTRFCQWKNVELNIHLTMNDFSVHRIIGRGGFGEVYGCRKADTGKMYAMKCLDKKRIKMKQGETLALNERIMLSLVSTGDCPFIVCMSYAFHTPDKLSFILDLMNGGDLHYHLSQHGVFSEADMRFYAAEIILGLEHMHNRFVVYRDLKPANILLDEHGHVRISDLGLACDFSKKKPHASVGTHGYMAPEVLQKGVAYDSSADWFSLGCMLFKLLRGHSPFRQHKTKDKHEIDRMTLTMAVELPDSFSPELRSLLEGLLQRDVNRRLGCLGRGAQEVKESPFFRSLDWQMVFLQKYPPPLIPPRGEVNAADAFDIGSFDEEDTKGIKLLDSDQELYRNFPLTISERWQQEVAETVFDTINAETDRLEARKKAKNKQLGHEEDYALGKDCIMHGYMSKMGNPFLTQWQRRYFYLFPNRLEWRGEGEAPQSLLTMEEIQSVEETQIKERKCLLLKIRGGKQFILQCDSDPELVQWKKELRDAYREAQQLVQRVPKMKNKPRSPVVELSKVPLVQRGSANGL
Chain of Integrin beta-1 (Homo sapiens) + Integrin alpha-4 (Homo sapiens) (P05556 whole entry, looked up): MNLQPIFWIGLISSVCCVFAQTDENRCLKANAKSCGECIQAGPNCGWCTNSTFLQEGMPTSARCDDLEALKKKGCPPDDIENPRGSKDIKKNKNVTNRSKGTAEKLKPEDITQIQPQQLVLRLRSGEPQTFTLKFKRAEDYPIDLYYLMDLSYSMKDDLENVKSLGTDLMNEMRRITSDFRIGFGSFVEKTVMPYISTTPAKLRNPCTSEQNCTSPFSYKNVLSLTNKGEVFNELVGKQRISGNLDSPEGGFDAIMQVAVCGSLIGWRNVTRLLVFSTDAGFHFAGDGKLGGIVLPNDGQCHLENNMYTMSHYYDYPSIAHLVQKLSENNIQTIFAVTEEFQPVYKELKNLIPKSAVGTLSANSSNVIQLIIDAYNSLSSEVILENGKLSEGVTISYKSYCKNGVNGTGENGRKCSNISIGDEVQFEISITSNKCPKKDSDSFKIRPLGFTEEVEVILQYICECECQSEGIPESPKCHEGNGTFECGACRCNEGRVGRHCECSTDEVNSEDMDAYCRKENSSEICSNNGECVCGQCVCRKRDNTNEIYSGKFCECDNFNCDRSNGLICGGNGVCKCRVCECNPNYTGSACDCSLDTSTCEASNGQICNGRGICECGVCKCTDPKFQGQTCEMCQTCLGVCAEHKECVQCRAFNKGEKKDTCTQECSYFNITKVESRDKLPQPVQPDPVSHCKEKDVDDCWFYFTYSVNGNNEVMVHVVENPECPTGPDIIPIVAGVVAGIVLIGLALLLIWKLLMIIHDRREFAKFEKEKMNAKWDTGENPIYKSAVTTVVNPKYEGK
Chain of Integrin beta-1 (Homo sapiens) + Integrin alpha-4 (Homo sapiens) (P13612 whole entry, looked up): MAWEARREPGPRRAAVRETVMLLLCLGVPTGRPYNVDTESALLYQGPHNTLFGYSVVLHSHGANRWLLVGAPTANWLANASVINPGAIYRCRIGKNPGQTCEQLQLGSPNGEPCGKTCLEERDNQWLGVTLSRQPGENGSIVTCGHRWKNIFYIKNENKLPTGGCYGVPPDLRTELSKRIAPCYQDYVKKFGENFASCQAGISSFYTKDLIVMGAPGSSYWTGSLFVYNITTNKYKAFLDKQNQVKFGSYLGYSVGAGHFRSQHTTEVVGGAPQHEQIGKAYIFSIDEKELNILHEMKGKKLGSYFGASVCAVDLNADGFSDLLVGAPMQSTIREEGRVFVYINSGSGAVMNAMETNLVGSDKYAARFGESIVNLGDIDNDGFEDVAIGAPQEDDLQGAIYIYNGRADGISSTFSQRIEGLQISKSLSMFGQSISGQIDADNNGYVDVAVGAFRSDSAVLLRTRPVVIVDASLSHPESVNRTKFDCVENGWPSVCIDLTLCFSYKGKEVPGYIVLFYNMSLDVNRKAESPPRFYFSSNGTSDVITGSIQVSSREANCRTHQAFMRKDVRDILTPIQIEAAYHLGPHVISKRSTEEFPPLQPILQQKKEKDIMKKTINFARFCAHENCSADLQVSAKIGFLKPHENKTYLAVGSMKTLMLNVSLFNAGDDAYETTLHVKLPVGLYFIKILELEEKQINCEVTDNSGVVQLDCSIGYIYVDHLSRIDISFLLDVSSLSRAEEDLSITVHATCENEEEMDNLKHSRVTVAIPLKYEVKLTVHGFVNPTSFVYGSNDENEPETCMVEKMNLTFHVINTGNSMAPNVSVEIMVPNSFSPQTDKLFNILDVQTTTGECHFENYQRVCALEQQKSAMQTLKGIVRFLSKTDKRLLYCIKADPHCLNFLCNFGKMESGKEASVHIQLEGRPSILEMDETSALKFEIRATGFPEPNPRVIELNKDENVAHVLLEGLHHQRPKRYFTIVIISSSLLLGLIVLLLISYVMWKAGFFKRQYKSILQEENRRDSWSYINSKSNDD

One may read the inhibition as the relative decrease from the control value, in per cent. As for `O=C(c1cccnc1)N1N=C(C2CC2)CC1(O)C(F)(F)F` (stereo not given), the percent of DMSO control GFP in [1] is 99.1% (inactive). For the same compound, the GFP response vs DMSO was 104% (inactive) in test [2] and 115% (inactive) in [4]. In test [3], the percent response of DMSO control is 93.9% (inactive). Besides, in test [5], the GFP response, % of DMSO was 104% (inactive). The same compound displayed a double positive events in test [6] of 60.4%. In addition, the vesicle binding response in [6] was 353% (inactive). The figures for the inhibition in [7], in test [11] and in test [15] were -7.25% (inactive), 2.62% (inactive) and 10% (inactive), respectively. The superoxide response (% of plate) in test [8] was 106% (inactive). The aptamer binding inhibition in [9] was 2% (inactive). The response is -5.28% (inactive) in [10] and -0.29% (inactive) in [12]. For the same compound, the binding (% of control) in test [13] was 101% (inactive). Besides, the efflux inhibition (fraction of control) in test [14] was -0.1 (inactive). Also, in test [16], the differentiation response is -28% (inactive).

Turning to `Nc1ccc(S(N)(=O)=O)cc1N`, the percent of DMSO control GFP in test [1] is 98.1% (inactive). Further, the GFP response vs DMSO in [2] is 119% (inactive); in test [4] it was 84.7% (inactive). The percent response of DMSO control in test [3] was 99.2% (inactive). The GFP response, % of DMSO in test [5] was 91.7% (inactive). In test [6], this compound had a double positive events of 66.3%. In addition, the vesicle binding response in test [6] was 202% (inactive). The inhibition was 3.55% (inactive) in test [7], 7.24% (inactive) in [11] and 14% (inactive) in [15]. The superoxide response (% of plate) in test [8] was 82.8% (inactive). Moreover, the aptamer binding inhibition in [9] is 3% (inactive). For the same compound, the response in test [10] was 31.7% (inactive); in test [12], 0.32% (inactive). The binding (% of control) in [13] is 103% (inactive). For the same compound, the efflux inhibition (fraction of control) in [14] is -0.28 (inactive). Moreover, the differentiation response in [16] was 2.46% (inactive).

For the compound `CCN(CC)CC(=O)Nc1c(C)cccc1C`, in test [1], the percent of DMSO control GFP is 106% (inactive) and 100% (inactive). Moreover, the GFP response vs DMSO in [2] was 109% (inactive) and 94.1% (inactive); in [4], 105% (inactive) and 98.2% (inactive). Further, the percent response of DMSO control in test [3] was 101% (inactive) and 109% (inactive). Moreover, the GFP response, % of DMSO in test [5] is 107% (inactive) and 105% (inactive). Moreover, the double positive events in [6] is 65.6% and 64.5%. In addition, the vesicle binding response in test [6] was 12800% (inactive). Moreover, the inhibition in [7] is 6.4% (inactive) and 0.94% (inactive); in test [11], -9.42% (inactive) and -7.53% (inactive); in test [15], 10% (inactive) and 7% (inactive). In addition, the superoxide response (% of plate) in test [8] is 87.6% (inactive) and 113% (inactive). Also, the aptamer binding inhibition in test [9] is 5% (inactive) and 0% (inactive). For the same compound, the response is -4.24% (inactive) and -9.06% (inactive) in test [10]; -5.61% (inactive) and -5.05% (inactive) in test [12]. In test [13], the binding (% of control) was 94.5% (inactive) and 99.9% (inactive). Further, the efflux inhibition (fraction of control) in [14] is 0.05 (inactive) and -0.1 (inactive). Further, in test [16], the differentiation response is -8.8% (inactive) and -15.2% (inactive).

For the compound `COc1cccc(CC2CC(=O)N(c3ccc4c(C)cc(=O)oc4c3)C2=O)c1` (stereo not given), the percent of DMSO control GFP in test [1] was 99.5% (inactive). Moreover, the GFP response vs DMSO in [2] was 106% (inactive); in test [4], 132% (inactive). In [3], the percent response of DMSO control is 87.2% (inactive). Also, the GFP response, % of DMSO in test [5] is 97.1% (inactive). Also, the double positive events in test [6] amounted to 61%. In addition, the vesicle binding response in [6] is 238% (inactive). Further, the inhibition was -0.43% (inactive) in test [7], -2.24% (inactive) in test [11] and 4% (inactive) in test [15]. For the same compound, the superoxide response (% of plate) in [8] is 93.9% (inactive). In [9], the aptamer binding inhibition is 2% (inactive). Besides, the response in test [10] was 5.39% (inactive); in test [12], 8.95% (inactive). In [13], the binding (% of control) was 98.9% (inactive). Moreover, the efflux inhibition (fraction of control) in test [14] is -0.06 (inactive). The differentiation response in test [16] was 39.2% (inactive).

For the compound `Cc1ccc(N2C(=O)c3ccccc3C2=O)cc1C`, the percent of DMSO control GFP in test [1] is 105% (inactive). Besides, the GFP response vs DMSO in test [2] is 104% (inactive); in test [4], 99.1% (inactive). The percent response of DMSO control in test [3] is 107% (inactive). Besides, in test [5], the GFP response, % of DMSO is 94.8% (inactive). Also, the double positive events in test [6] is 63.4%. Besides, the vesicle binding response in test [6] was 121% (inactive). In addition, the inhibition was 6.95% (inactive) in test [7], -6.64% (inactive) in test [11] and 0% (inactive) in test [15]. Also, the superoxide response (% of plate) in test [8] was 99.1% (inactive). For the same compound, the aptamer binding inhibition in [9] is 3% (inactive). The results for the response in test [10] and in test [12] were -0.69% (inactive) and 0.36% (inactive), respectively. Further, the binding (% of control) in [13] was 101% (inactive). The efflux inhibition (fraction of control) in test [14] is 0.24 (inactive). Moreover, the differentiation response in [16] was -3.11% (inactive).

The values above are taken from PubChem BioAssay.
